These results are taken from PubChem BioAssay (NCI).

Compounds without any hit were thinned out: in the full panel of roughly 83,000, 20% have a hit.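 96-well plates, one dose, 48 hours. Percent growth reported; active if below 10.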 The source made the active and inactive calls.

The subject of the experiment is SF-268 CNS. The experiment can be described thus: NCI-60 one-dose screen, 48 h (100 = growth as untreated, 0 = no growth, -100 = all killed). The conditions noted are these: 10 µM unless noted.
As for `Cc1cc(-c2nc3ccccc3s2)ccc1NC(=O)COc1ccc(Cl)cc1`, the growth is 109% (inactive).
For the molecule `C[C@H](CCC(=O)O)[C@H]1CC[C@H]2[C@@H]3CC[C@@H]4/C(=C\c5ccco5)C(=O)/C(=C\c5ccco5)C[C@]4(C)[C@H]3CC[C@]12C`, the growth was 80.6% (inactive).
The result for `COc1cc2c(c(OC)c1OC)-c1ccc(N=NC(N)=S)c(=O)cc1[C@@H](NC(C)=O)CC2` reads 9.15% (active).
For the molecule `c1ccc(CSc2ncnc3nc[nH]c23)nc1`, the growth is 109% (inactive).
As to `CC(=O)Nc1ccc2c(c1)c(NC(C)=O)nn2C(=O)Nc1ccc(Cc2ccccc2)cc1`, the growth is 46.6% (inactive).
The result for `COc1cc2c(=O)n(CC3CCCCC3)c3c4cc[nH]c4ncc3c2cc1OC` reads 28.8% (inactive); that for `COC1/C=C\OC2(C)Oc3c(C)c(O)c4c(O)c(c(CN(C)CCO)c(O)c4c3C2=O)NC(=O)/C(C)=C\C=C/C(C)C(O)C(C)C(O)C(C)C(OC(C)=O)C1C` (configuration not stated), 97.3% (inactive).
For `Cc1cc(N/N=C/c2nc(-c3ccc(Cl)cc3)oc2C)c2cc(Cl)ccc2n1` the value was 74.8% (inactive); for `C=C1CC[C@@H]2[C@](C)(COC(C)=O)[C@H](OC(C)=O)CC[C@@]2(C)[C@@H]1CC(NCc1ccc(F)cc1)C1=CCOC1=O` (some centres not stated), 62.6% (inactive); for `Cn1c2c(Cl)c(Cl)ccc2c2ccn3c(=O)c4ccccc4nc3c21`, 105% (inactive).
`CCOC(=O)Cc1cnn(C)c1NC(=O)c1ccc(Cl)cc1NC(C)=O`: the growth was 98.7% (inactive).
Consider `COc1ccc(-c2cc(NC(=O)Nc3ccc(O)cc3)no2)cc1`, for which the growth was 62.2% (inactive).
